# Laboratory results taken from the supplement of paper PMC3334620.
# Over roughly 33,000 sequences, “E-score (-0.5 to 0.5)” has its median near -0.013; the highest 2% begin near 0.3. The list comes from a sample in which the highest values are over-represented; it also holds similar and randomly drawn sequences.
# Target: T1, Msn1 (UniProt P22148)
# T1 sequence: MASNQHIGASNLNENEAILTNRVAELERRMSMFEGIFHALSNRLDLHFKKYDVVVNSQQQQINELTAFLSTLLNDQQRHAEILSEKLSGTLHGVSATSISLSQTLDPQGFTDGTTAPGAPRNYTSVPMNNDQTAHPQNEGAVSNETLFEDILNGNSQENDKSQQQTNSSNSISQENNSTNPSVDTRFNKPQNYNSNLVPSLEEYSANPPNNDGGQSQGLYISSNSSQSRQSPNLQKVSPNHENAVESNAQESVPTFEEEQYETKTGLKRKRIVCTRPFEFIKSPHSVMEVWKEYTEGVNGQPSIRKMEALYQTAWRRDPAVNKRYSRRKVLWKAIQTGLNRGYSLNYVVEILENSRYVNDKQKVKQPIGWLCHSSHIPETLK
# Assay: PBM E-score (8-mer binding enrichment) (E-score (-0.5 to 0.5)); higher = stronger / more preferred TF binding
# Conditions: protein concentration: 200 nM; construct: GST-full length
# Method: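 Universal 'all 10-mer' protein binding microarrays (Agilent AMADID 015681) probed with GST-tagged S. cerevisiae TFs (full-length or DBD) made by in vitro transcription/translation (PURExpress), about 100-200 nM. Bound TF was detected with fluorescent anti-GST. Each ungapped 8-mer (which stands for itself and its reverse complement) is scored by the PBM enrichment score (E-score), a modified Wilcoxon-Mann-Whitney statistic from -0.5 to +0.5, computed with the Universal PBM Analysis Suite. Scale: above 0.35 generally sequence-specific binding.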
row,Sequence,PBM E-score
1,CTATTCTC,-0.0396
2,ACGAATCA,0.13
3,CGTCGCAA,0.0166
4,CCTCGAAG,0.0737
5,AATTTAAT,0.298
6,GAGGGACA,0.447
7,CTATCGCA,-0.201
8,AGTGCTCA,-0.229
9,ACAGACAG,0.222
10,ACTCGAGT,0.14
11,CTCCTAAC,-0.278
12,GAGGACCC,-0.218
13,CCATGTCC,0.434
14,CATCTTCA,0.0522
15,AAGACACA,0.169
16,TCATGTCA,0.252
17,AGACATGA,0.226
18,ATCAGACA,0.173
19,ATCGACCC,-0.11
20,ACTAGCTG,0.0299
21,CACACTGG,-0.259
22,AAAGACAA,0.418
23,ATGACAGC,0.149
24,TCAGACAA,0.367
25,GAAATGTC,0.487

row,Sequence,PBM E-score
1,AATCCTTC,-0.0471
2,TGCGACAA,0.338
3,AAGCGGAC,0.014
4,ATCTCCGC,-0.208
5,AACCACGT,-0.0931
6,ACGATCCC,-0.232
7,ACCAGGAC,0.329
8,CGATGTTC,-0.0457
9,GCAAGACA,0.157
10,AACAAGCC,0.0265
11,ATGTCTTG,0.35
12,ACCCTGAG,-0.0157
13,CGATGCAC,-0.295
14,ACACATGT,0.238
15,TACACATA,0.0567
16,GCAAGGAA,-0.122
17,ATAGTTTG,0.274
18,GGACAGAC,0.375
19,TGGCTACA,0.0201
20,AGCGAATG,-0.207
21,CATTACGG,0.0771
22,CTGTCCCC,0.00412
23,AACTTGTC,0.391
24,AAATTGTA,0.222
25,GGGAGCGA,-0.219

row,Sequence,PBM E-score
1,TAGGTGAA,0.0103
2,CCAGCGGC,-0.0286
3,GACATGTC,0.455
4,CTTTGGAC,0.262
5,CGGGGCCA,-0.157
6,TACAGACA,0.371
7,ATGTCCAG,0.457
8,CACGGACA,0.455
9,GATTGTGA,0.0853
10,AATTGTCA,0.359
11,AGTAGGGG,-0.202
12,CGCACTTA,-0.0705
13,AAGGACAA,0.485
14,CGGCCCAG,-0.186
15,AGTCACAA,0.114
16,TATGAGAA,0.0684
17,CGAATGTA,-0.00301
18,CCCGTAAG,-0.117
19,ACGACACT,0.123
20,AATCTGGG,-0.203
21,GCATGTAC,0.291
22,GTCGGAGA,0.0165
23,CCCTGCCG,-0.254
24,AAATGTAG,-0.0386
25,CATGACAC,0.193

row,Sequence,PBM E-score
1,AAATGTAC,0.371
2,ATATGTGG,0.0596
3,GGTGTCGA,-0.0245
4,CGACATCA,0.125
5,TCTGGAAA,-0.0457
6,ATTTGTAG,0.162
7,CCATTTTC,0.136
8,CGTTGCAG,-0.0934
9,GCAACCGC,0.0753
10,AACAGCGG,-0.0502
11,CGATGTCA,0.0775
12,GCGTGTCC,0.431
13,CGGGACTC,0.0112
14,CCACGTGG,-0.276
15,ACGAGCGT,-0.173
16,TAATGGAA,0.151
17,CGTGGCAC,0.0166
18,AACTTGGC,-0.0461
19,TGTCACAA,0.378
20,CCTTTGGC,-0.132
21,TACATCTA,0.105
22,CAAGATAA,0.324
23,CAATGTCA,0.262
24,AAGGACCT,0.0694
25,CCCGACAG,0.052

row,Sequence,PBM E-score
1,AAATTTGT,0.363
2,GGCGACAA,0.069
3,GCCGACCA,0.0498
4,CATGTCTA,0.268
5,AGGGCCAT,-0.246
6,CCAAATTA,0.193
7,CAGAGAAG,-0.18
8,CCGTGTCC,0.413
9,CGCGTGTA,0.114
10,CGGGGACG,-0.152
11,CGGTAGTC,-0.00298
12,ATCCATAA,0.124
13,CACAATGG,0.0832
14,GAGCCCTC,-0.318
15,GCATGTAA,-0.12
16,CTAGACAG,0.00829
17,ACTATGGG,-0.169
18,CAGCAAAA,0.0953
19,CTAGTGGA,-0.211
20,GAGACACA,0.272
21,AGACATTG,0.402
22,ATTTTGTG,0.144
23,TCAGGAAA,0.0903
24,GCGGGGCA,-0.147
25,CTGTGAGA,0.00231

row,Sequence,PBM E-score
1,AAATATGA,0.154
2,GTGATTGA,0.128
3,ATAAGAGC,0.0327
4,AACCTTCT,-0.205
5,GGACACAA,0.462
6,TGATGACA,0.299
7,ACTGGCAA,0.0309
8,ACGAGGAT,-0.178
9,GCCTACCA,-0.174
10,CGCCTGAC,-0.0177
11,ACAACGGA,0.304
12,ACCTTCCA,-0.119
13,AGCCCTCG,-0.123
14,CGCTACAC,-0.231
15,CTATGTCC,0.461
16,GGTACATA,0.341
17,AAAAGACA,0.342
18,CGATTTGA,-0.163
19,AAAGTCCG,0.342
20,AAAGACCT,0.0725
21,CCCTATAC,-0.129
22,ACAAGTCC,0.363
23,AACTGAGT,-0.00489
24,CACCGGTA,0.0943
25,GCCAGGAC,0.212

row,Sequence,PBM E-score
1,ACTTGTGC,-0.14
2,GCGGCTCC,-0.285
3,ACCTCAGA,-0.147
4,GCACATAC,-0.162
5,GTACCTGA,0.149
6,ATCGTATG,0.0884
7,TAGGAATA,0.0598
8,CACGCTTA,0.0573
9,ATCGCAAA,0.0406
10,GACATAAC,0.396
11,ACAATTGA,0.257
12,AATGGACG,0.185
13,AATGCGTG,0.0114
14,CCAATGAC,-0.00959
15,AGACAACC,0.208
16,ACACGGAG,0.00035
17,GACATTGC,0.434
18,ATATCCTG,0.0176
19,AGGCAACA,-0.161
20,ACGTCGCG,0.138
21,AAGTGATA,-0.052
22,CTTCAGGC,-0.0893
